The text below walks through data of PubChem BioAssay AID1947 (The Scripps Research Institute Molecular Screening Center, 2009).

Screen size: about 300,000 compounds; about 990 (0.33%) were called active.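 Rule for the calls: active = inhibition above the screen mean inhibition plus 3 SD, computed separately per campaign (cut at about 18% in these data); inactive = the rest.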 The entries come from a sample that favours actives as a whole.

The assay deals with Fam108B (ABHD17B) serine hydrolase [Mus musculus]. As to the kind of experiment: inhibition of Fam108B (ABHD17B) hydrolase – biochemical, fluorescence polarization, counter-screen for RBBP9 inhibitor project, primary screen (AID 1947).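 Note: inhibitors lower polarization as less probe binds the enzyme.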 The conditions noted are these: recombinant Fam108B, FP-Rh probe fluorescence polarization; at 9.51 µM; active compounds read high.
As to `O=C1N[C@@H](Cc2ccccc2)C(=O)N2[C@@H]3N(S(=O)(=O)c4ccc(F)cc4)c4ccccc4[C@]3(Br)C[C@@H]12`, the inhibition (in general, the change of the read-out against control, counted positive when it falls) was 2.06% (inactive).

Turning to `CC(=O)Nc1cccc(-c2csc(Nc3cccc(C)n3)n2)c1`, the inhibition was 5.89% (inactive). As for `COc1ccc(NC(=O)CCCN2C(=O)C(c3ccccc3)Oc3cccnc32)cc1` (configuration not stated), the figure is -1.86% (inactive); as for `O=C(N/N=C/c1cc(Cl)cc([N+](=O)[O-])c1O)C(O)(c1ccccc1)c1ccccc1`, 7.58% (inactive).

With `Cc1cccc2cc3c(N)c(C(=O)N4CCCc5ccccc54)sc3nc12`, the inhibition is 18.9% (active).

In the case of `Cc1cc(C)c2c(Cn3ccnc3)cc(=O)oc2c1`, the inhibition was -0.08% (inactive).

For `Cc1ccc(C2Nc3cccc4cccc(c34)N2)cc1`, the inhibition was 10.3% (inactive). In the case of `O=C(COC(=O)c1cc(=O)[nH]c2ccccc12)Nc1nc(-c2cccc(Br)c2)cs1`, the inhibition was -30.4% (inactive). As for `CCC(=O)Nc1cccc(C2=NOC3(C2)C[C@@H](C(N)=O)N(C(=O)c2cc([N+](=O)[O-])cc([N+](=O)[O-])c2C)C3)c1` (some centres not stated), the figure is 3.54% (inactive). As for `COc1ccc(NC(=S)SC)cc1OC`, the figure is 2.25% (inactive). `CCc1ccccc1N1CN(Cc2ccco2)CNC1=S`: the inhibition is -2.75% (inactive). As for `CCOc1ccc(NC(=O)COc2ccc(S(=O)(=O)N3CCCC3)cc2)cc1`, the figure is -2.57% (inactive); as for `O=c1[nH]c(SCc2ccccc2)nnc1-c1ccccc1`, -0.14% (inactive); as for `Cc1ccc(CN(C)Cc2cc(=O)oc3cc(C)c(Cl)cc23)cc1`, 9.93% (inactive). As for `Cc1ccc(NS(=O)(=O)c2ccc(N/N=C/c3ccccc3OCC(=O)O)c([N+](=O)[O-])c2)c(C)c1`, the figure is 26.5% (active).

Turning to `Cc1ccc(-c2ccnc3[nH]n(-c4ccccc4)c(=O)c23)cc1`, the inhibition was -1.58% (inactive). As to `Cc1cc(C)cc(C(=O)N(CCc2ccccc2)C2=CC3CCC(C2)N3C)c1` (configuration not stated), the inhibition was -0.23% (inactive). `Oc1ccc(C2Nc3cccc4cccc(c34)N2)cc1`: the inhibition was 44.7% (active). As for `CCc1ccc2ncc(C(=O)c3ccccc3)c(N3CCOCC3)c2c1`, the figure is 0.71% (inactive); as for `O=C(Cn1cc(/C=N/NC(=O)c2cccc(C(F)(F)F)c2)c2ccccc21)Nc1ccc(F)cc1`, 4.38% (inactive); as for `COC(=O)CN1C(=O)[C@H]2[C@@H](C3CC3)N3C(=O)CN(Cc4ccc(-c5ccccc5)cc4)C(=O)[C@@]3(Cc3ccccc3)[C@H]2C1=O`, 0.43% (inactive).

Regarding `Clc1ccccc1CSc1nnc(-c2ccco2)c(-c2ccco2)n1`, the inhibition is 18.8% (active). As for `O=C(OCC1OC(Oc2ccc(O)cc2)C(O)C(O)C1O)c1ccccc1` (configuration not stated), the figure is -4.47% (inactive); as for `Cc1c(C(=O)N2CCCc3ccccc32)oc2ccccc12`, 0.38% (inactive); as for `Cc1cc(C)cc(NC(=O)NCc2ccccn2)c1`, -2.47% (inactive). As for `C=C1C2C[C@H](O)C(C)(C)[C@@]2(O)[C@H](O)C[C@]23C[C@@](C)(O)[C@H](CC[C@H]12)[C@H]3O` (some centres not stated), the figure is -4.05% (inactive); as for `COc1cc(NC(=O)COC(=O)c2cnc(C)cn2)c(C)cc1[N+](=O)[O-]`, -0.2% (inactive). As for `COc1ccc(-c2csc(NC(=O)COC(=O)c3ccc(Br)o3)n2)cc1`, the figure is -1.38% (inactive); as for `O=[N+]([O-])c1cc(Cl)cc(/C=N/NC(=S)Nc2cc(S(=O)(=O)N3CCOCC3)ccc2Cl)c1O`, 49.6% (active); as for `Cn1cnnc1Sc1ccc(S(C)(=O)=O)cc1[N+](=O)[O-]`, 0.49% (inactive).

For `CN(C)c1ccc(NC(=O)CN2C3CCCC2CC(NC(=O)c2ccccc2)C3)cc1` (configuration not stated), the inhibition was -3.02% (inactive). For the compound `CC(=O)c1ccc(-c2ccc(Cn3c(C)nc4cc(N)c(C)nc43)cc2)cc1`, the inhibition was -2.95% (inactive).

`O=C(NC1CC1)c1ccc(-c2ccccc2)cc1`: the inhibition is 34.3% (active). As for `COC/C=C/C1=CC2=CC(=O)C(C)(OC(=O)CCC(=O)OC)C(=O)C2=CO1` (configuration not stated), the figure is 8.02% (inactive); as for `O=[N+]([O-])c1ccc(F)cc1Oc1nc(-c2cccnc2)nc2ccccc12`, -4.4% (inactive). As for `Fc1ccc(/C=N/Nc2nc(-c3cccnc3)nc3ccccc23)cc1`, the figure is -5.98% (inactive); as for `COC(=O)CSc1nccc(-c2cccs2)n1`, 25.3% (active). As for `Cc1noc(C)c1S(=O)(=O)N(C)Cc1ccccc1`, the figure is -2.49% (inactive).

For `COC(=O)c1ccc(CNC(=O)c2ccc3oc(C(C)C)nc3c2)cc1`, the inhibition is -1.84% (inactive).

Consider `COc1ccc2oc(C(=O)N(CC(C)C)C3CCS(=O)(=O)C3)c(C)c2c1` (configuration not stated), for which the inhibition was 3.82% (inactive). For the compound `Cc1cccc(COc2ccccc2/C=N/Nc2ccc([N+](=O)[O-])cc2)c1`, the inhibition is 23% (active). As for `O=C(NCCN1C(=O)S/C(=C\c2cccnc2)C1=O)c1cccc(OC(F)F)c1`, the figure is 2.13% (inactive); as for `CS(=O)(=O)N1CCCC(C(=O)Nc2ccccc2C(F)(F)F)C1` (configuration not stated), -3.11% (inactive). As for `Cc1nn(Cc2ccc(F)cc2)c(C)c1NC(=O)c1noc2c1CCc1ccccc1-2`, the figure is -3.92% (inactive). As for `O=C(CCCN1C(=O)/C(=C/c2cccs2)SC1=S)Nc1ccc(O)cc1`, the inhibition was -3.39% (inactive). For `CC1=CC2=NC(=O)CC(C)(C(=O)N(CC(=O)NC(C)(C)C)Cc3ccccc3)N2C=C1` (configuration not stated), the inhibition was 0.82% (inactive). As for `CCCn1c(=O)c2c(C(F)(F)F)cc(-c3cccs3)nc2n(CCC)c1=O`, the figure is 7.34% (inactive); as for `O=C(CNC(=O)c1ccccc1F)c1ccc(Br)cc1`, 0.62% (inactive). For `COc1ccc(-c2nc(CS(=O)CC(=O)NCc3ccccn3)c(C)o2)cc1` (configuration not stated), the inhibition was 22.4% (active). As for `CC(=O)NC1=NN(C(C)=O)C(C)(c2ccc(Cl)s2)S1` (configuration not stated), the figure is -2.49% (inactive); as for `CCOC(=O)c1c(CC(C)C)csc1/N=C/C1=C(O)CCCC1=O`, -3.29% (inactive). As for `Cc1nc([N+](=O)[O-])c(NCCCO)n1Cc1ccccc1`, the figure is 1.87% (inactive); as for `CCOc1cnc(-c2c(-c3ccccc3Cl)noc2C)o1`, -3.64% (inactive).

For the compound `O=C(N/N=C/c1sc(N2CCCCC2)nc1-c1cccs1)c1cccnc1`, the inhibition is 30.7% (active). As for `COc1ccc(NS(=O)(=O)c2cc(C(=O)Nc3ccccc3C(=O)O)ccc2C)cc1`, the figure is -3.09% (inactive).

In the case of `O=C(Nc1ccc(-c2csc(Nc3cccc(C(F)(F)F)c3)n2)cc1)c1cccc(C(F)(F)F)c1`, the inhibition was 37.3% (active). For the compound `Cc1cc(/C=N/NC(=O)c2cccnc2)c(C)n1CC(C)C`, the inhibition is 0.13% (inactive).
